SMILES strings stand for the structures. This is part of a sample that, as a whole, favours compounds with a hit. Of some 79,000 tested, about 15% had one in any assay. Values without a mark were called inactive. Activity calls are given as the source filed them. No stated cut-off is given here; in the data, active means growth inhibition above about 70%; inactive means the rest.

We go through 16 compounds from PubChem BioAssay (NCI).

This experiment is described as follows: NCI Yeast Anticancer Drug Screen. Data for the CLN2oe strain (AID 163).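 Further: 0% = growth of vehicle-only control cultures.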 To be noted: S. cerevisiae CLN2oe strain, at 100.0 µM, active compounds read high. In outline: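 Here, growth inhibition in a cell-cycle-altered yeast strain after compound exposure was quantified against vehicle control growth.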
Turning to `NC1CCCCC1N.Nc1c(N=Nc2ccc(-c3ccc(N=Nc4cc(S(=O)(=O)[O-])c5ccccc5c4N)cc3)cc2)cc(S(=O)(=O)[O-])c2ccccc12.[OH3+].[OH3+].[Pt+4]`, the growth inhibition was 63%.

Turning to `COC(=O)CCC(NC(=S)N/N=C(\C)c1ccccn1)C(=O)OC` (stereo unspecified), the growth inhibition was 88% (active).

Consider `NC(=O)C(=O)NNc1ccccc1`, for which the growth inhibition was 96% (active).

For the compound `COc1cc(C2SCC(=O)N2c2ccc(-c3ccc(-n4c(-c5ccccc5)nc5ccccc5c4=O)cc3)cc2)ccc1O` (stereo unspecified), the growth inhibition was -14%.

Turning to `COc1ccc(/C=C/c2sc3ccccc3[n+]2CCCCI)cc1OC`, the growth inhibition is 68%.

For the compound `Cc1c(C(C)C)cc(OCCO)cc1C(C)C`, the growth inhibition is 73% (active).

`Cc1cc(NCCCCCCCCNc2cc(C)nc3cc(N)ccc23)c2ccc(N)cc2n1`: the growth inhibition is 94% (active).

Regarding `C=C(Cl)COC(=O)Nc1cccc(Cl)c1`, the growth inhibition is 94% (active).

Turning to `CC(=O)OC1CC2C(C)(C)C(=O)C=C[C@]2(C)C2CCC3(C)C(=CCC3[C@H](CO)C[C@H](O)C(=O)C(C)(C)O)[C@]12C` (stereo partly specified), the growth inhibition is 82% (active).

`COc1ccc(/C=C/C(=O)c2ccccc2)cc1OC`: the growth inhibition is 97% (active).

In the case of `COc1c(O)c(C=O)c(Br)c(C=O)c1O`, the growth inhibition was 90% (active).

For the compound `O=[N+]([O-])c1cc(Cl)cnc1Br`, the growth inhibition was 8%.

Take `Cc1ccc2c(c1)C1(SC(C)C(=O)N1c1ccc(Cl)cc1)C(=O)N2` (stereo unspecified): the growth inhibition was 99% (active).

With `COc1cc(CSc2ccc(O)cc2)cc(O)c1O`, the growth inhibition was 17%.

Take `Cc1ccc2c3ccc4c(c3n(C)c2c1)C(=O)C=CC4=O`: the growth inhibition is 27%.

Take `O=C(Nc1ccc(Cl)cc1)Nc1nnc2nc(C(C(=O)c3cccc([N+](=O)[O-])c3Cl)c3nc4nnc(NC(=O)Nc5ccc(Cl)cc5)n4[nH]c3=O)c(=O)[nH]n12`: the growth inhibition is 37%.
